Values joined by “and” are separate entries in the source; they are usually repeats but may differ in a detail not shown here. Identical values can stand only once. Results filed as inconclusive are left out. A structure can be active in one record and inactive in another. Active and inactive are the calls of the source. Unless noted, calls follow the shape of the dose curve; as a rule, active = well fitted curve in the direction sought with a large enough effect in the repeat runs; inconclusive = weak or mixed curves; inactive = no such curve, though single readings can be large; an effect the other way counts as inactive or inconclusive.

These results are taken from PubChem BioAssay (Tox21).

Assay [1] can be described thus: qHTS assay to identify small molecule antagonists of the retinoid acid receptor (RAR) signaling pathway - cell viability counter screen (AID 1159551). Also: nearly all actives have a fitted effect of over 35% in size. Also: potency is read from the fitted curve at half-maximal effect. The gist of the method:
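Measured by luminescent ATP detection, viability reflects C3RL4 cells treated 6 h at 37 C with test chemicals in the presence of 1 uM (final) retinol.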
In general terms: In qHTS, concentration-response curves come from the screen itself.

Assay [2] concerns the target Luciferin 4-monooxygenase (Photinus pyralis) (UniProt P08659). The assay is described as follows: qHTS assay to identify small molecule inhibitors of firefly luciferase (AID 1224835). Also: nearly all actives have a fitted effect of over 25% in size. Also: potency is read from the fitted curve at half-maximal effect. Put shortly: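 Quantitative HTS format; KM concentrations of both substrates. Purified P. pyralis FLuc activity quantified from luminescence images.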
Assay [3] in a line: qHTS assay to identify small molecule agonists of the constitutive androstane receptor (CAR) signaling pathway - cell viability counter screen (AID 1224836). Also: nearly all actives have a fitted effect of over 45% in size. Also: potency is read from the fitted curve at half-maximal effect. The gist of the method:
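Fluorescence from CellTiter-Fluor indicates live cells after 23 h exposure. The human hepatoma line expresses hCAR and a CYP2B6-2.2kb reporter. Incubation medium contains 0.75 uM PK11195 (final).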

The nature of assay [4]: qHTS assay to identify small molecule antagonists of the constitutive androstane receptor (CAR) signaling pathway - cell viability counter screen (AID 1224837). Also: nearly all actives have a fitted effect of over 45% in size. Also: potency is read from the fitted curve at half-maximal effect. The gist of the method: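 To flag cytotoxic false antagonists, HepG2 hCAR/CYP2B6-2.2kb cells were treated 23 hr with 15-concentration compound series and 50 nM CITCO at 37 C/5% CO2; CellTiter-Fluor fluorescence was the measured end point.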

The target of assay [5] is Nuclear receptor subfamily 1 group I member 3 (Homo sapiens) (UniProt Q14994). The assay is described as follows: qHTS assay to identify small molecule antagonists of the constitutive androstane receptor (CAR) signaling pathway (AID 1224838).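 Also: HepG2 cells stably expressing hCAR with CYP2B6 luciferase reporter stimulated by CITCO; nearly all actives have a fitted effect of over 40% in size.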 The gist of the method: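 Human hepatoma HepG2 cells expressing hCAR and a CYP2B6 promoter (2.2 kb) luciferase construct; compound titration (15 points) with 50 nM CITCO final, 24 h at 37 C/5% CO2; luminescence via ONE-Glo after 30 min at room temperature.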

A short description of assay [6]: qHTS assay to identify small molecule antagonists of the estrogen related receptor signaling pathway with the pleiotropic PPARgamma coactivator (PGC) from Tox21 10K library - cell viability counter screen (AID 1224840; active = well fitted cell-killing curve with a large enough effect in the repeat runs, not every such curve was filed as active; also: nearly all actives have a fitted effect of over 40% in size; also: potency is read from the fitted curve at half-maximal effect). Put shortly: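 Seeded PGC/ERR cells (2,000/well, 6 h, 37 C/5% CO2) get compound by pin tool; 17.5 h incubation at 37 C; CellTiter-Fluor added, 30 min, fluorescence measured.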

Assay [7] can be described thus: qHTS assay to identify small molecule antagonists of the estrogen related receptor signaling pathway with the pleiotropic PPARgamma coactivator (PGC) from Tox21 10K library (AID 1224841; call rule not given here; also: actives are mostly falling curves and most rising ones were filed inactive; nearly all actives have a fitted effect of over 50% in size; also: potency is read from the fitted curve at half-maximal effect). Put shortly: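 Test chemicals dissolved in DMSO were applied to pre-incubated (6 h) PGC/ERR cells at 2,000 cells/well for an 18 h, 37 C treatment; reporter luminescence was then read using One-Glo.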

Assay [8] in a line: qHTS assay to identify small molecule agonists of the estrogen related receptor signaling pathway with the pleiotropic PPARgamma coactivator (PGC) from Tox21 10K library (AID 1224842). Also: nearly all actives have a fitted effect of over 15% in size. Also: potency is read from the fitted curve at half-maximal effect. Put shortly: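 PGC/ERR reporter cells (NTP line) were seeded 2,000 per well, rested 6 h at 37 C/5% CO2, then pin-dosed with compounds in DMSO for 18 h at 37 C; luciferase read by One-Glo luminescence after 30 min at room temperature.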

A short description of assay [9]: qHTS assay to identify small molecule antagonists of the estrogen related receptor (ERR) signaling pathway from Tox21 library - cell viability counter screen (AID 1224834). Also: nearly all actives have a fitted effect of over 30% in size. Also: potency is read from the fitted curve at half-maximal effect. The gist of the method:
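Seeded ERR cells were rested 6 h at 37 C/5% CO2 before compounds, positive and negative controls or DMSO were added. Incubation continued for 17.5 h, and viability was then quantified by CellTiter-Fluor fluorescence.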

In assay [10] the target is Nuclear receptor subfamily 1 group I member 3 (Homo sapiens) (UniProt Q14994). The assay is described as follows: qHTS assay to identify small molecule agonists of the constitutive androstane receptor (CAR) signaling pathway (AID 1224839). Also: nearly all actives have a fitted effect of over 15% in size. Also: potency is read from the fitted curve at half-maximal effect. The gist of the method:
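Stable hCAR/CYP2B6-2.2kb HepG2 line in DMEM with 10% FBS; compounds (15 concentrations) and 0.75 uM PK11195 final, 24 h at 37 C/5% CO2, then ONE-Glo luminescence after 30 min.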

Assay [11] deals with Thyrotropin receptor (Homo sapiens) (UniProt P16473). The assay is described as follows: qHTS assay to identify small molecule agonists of the thyroid stimulating hormone receptor (TSHR) signaling pathway (AID 1224843; calls by dose curve; also: nearly all actives have a fitted effect of over 45% in size). The gist of the method: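 Compounds are titrated over 15 concentrations, in triplicate, onto TSHR-HEK293 cells seeded at 800/well. Plates sit 30 min at room temperature before cAMP-d2 and anti-cAMP cryptate are added; signal is read after a further hour.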

The nature of assay [12]: qHTS assay to identify small molecule antagonists of the retinoic acid receptor (RAR) signaling pathway (AID 1159552; also: nearly all actives have a fitted effect of over 50% in size; also: potency is read from the fitted curve at half-maximal effect). The gist of the method:
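Overnight-plated C3RL4 reporter cells get compound, then retinol to 1 uM final; plates sit 6 hr at 37 C, 5% CO2. A luciferase reagent is added and light output recorded after 30 min at room temperature.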

A short description of assay [13]: qHTS assay to identify small molecule agonists of the retinoic acid receptor (RAR) signaling pathway (AID 1159553). Also: potency is read from the fitted curve at half-maximal effect. The gist of the method:
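6 hr compound exposure (DMSO vehicle) of overnight-plated C3RL4 RARE-luc cells at 37 C; luminescence quantified after 30 min RT with luciferase reagent.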

Sequence of Thyrotropin receptor (Homo sapiens) (P16473 whole entry, looked up): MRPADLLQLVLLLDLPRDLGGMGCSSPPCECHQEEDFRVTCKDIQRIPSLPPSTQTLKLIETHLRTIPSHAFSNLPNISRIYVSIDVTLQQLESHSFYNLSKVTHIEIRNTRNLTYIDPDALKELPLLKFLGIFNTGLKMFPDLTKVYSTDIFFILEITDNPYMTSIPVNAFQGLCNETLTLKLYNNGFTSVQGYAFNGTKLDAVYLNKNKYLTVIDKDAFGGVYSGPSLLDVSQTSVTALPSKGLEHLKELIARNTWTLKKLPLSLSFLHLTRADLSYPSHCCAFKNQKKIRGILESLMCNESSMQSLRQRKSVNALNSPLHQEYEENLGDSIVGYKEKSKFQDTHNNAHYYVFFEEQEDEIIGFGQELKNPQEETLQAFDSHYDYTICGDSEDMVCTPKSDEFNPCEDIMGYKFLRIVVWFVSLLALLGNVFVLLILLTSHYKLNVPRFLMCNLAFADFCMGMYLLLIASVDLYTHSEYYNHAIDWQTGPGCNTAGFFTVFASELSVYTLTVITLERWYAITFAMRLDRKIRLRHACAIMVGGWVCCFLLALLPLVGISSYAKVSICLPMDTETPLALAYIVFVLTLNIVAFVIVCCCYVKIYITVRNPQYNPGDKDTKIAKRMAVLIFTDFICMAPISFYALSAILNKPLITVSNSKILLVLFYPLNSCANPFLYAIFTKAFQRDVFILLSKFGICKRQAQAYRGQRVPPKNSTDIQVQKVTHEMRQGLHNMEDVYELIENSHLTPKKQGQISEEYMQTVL
Sequence of Luciferin 4-monooxygenase (Photinus pyralis) (P08659 whole entry, looked up): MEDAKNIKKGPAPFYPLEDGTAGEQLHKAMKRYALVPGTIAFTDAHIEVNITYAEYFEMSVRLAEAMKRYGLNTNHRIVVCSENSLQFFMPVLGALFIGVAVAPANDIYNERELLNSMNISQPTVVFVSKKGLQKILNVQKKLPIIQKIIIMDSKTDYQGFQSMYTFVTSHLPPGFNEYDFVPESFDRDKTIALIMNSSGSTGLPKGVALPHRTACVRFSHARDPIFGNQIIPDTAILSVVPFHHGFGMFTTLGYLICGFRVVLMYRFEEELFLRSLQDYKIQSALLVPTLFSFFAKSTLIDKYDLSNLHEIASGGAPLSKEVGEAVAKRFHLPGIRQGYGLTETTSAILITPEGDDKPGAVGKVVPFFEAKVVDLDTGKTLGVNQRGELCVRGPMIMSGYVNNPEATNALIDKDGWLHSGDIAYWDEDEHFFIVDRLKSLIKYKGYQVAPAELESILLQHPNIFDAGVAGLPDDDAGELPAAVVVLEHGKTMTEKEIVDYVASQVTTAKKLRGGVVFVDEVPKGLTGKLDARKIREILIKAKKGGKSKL
Sequence of Nuclear receptor subfamily 1 group I member 3 (Homo sapiens) (Q14994 whole entry, looked up): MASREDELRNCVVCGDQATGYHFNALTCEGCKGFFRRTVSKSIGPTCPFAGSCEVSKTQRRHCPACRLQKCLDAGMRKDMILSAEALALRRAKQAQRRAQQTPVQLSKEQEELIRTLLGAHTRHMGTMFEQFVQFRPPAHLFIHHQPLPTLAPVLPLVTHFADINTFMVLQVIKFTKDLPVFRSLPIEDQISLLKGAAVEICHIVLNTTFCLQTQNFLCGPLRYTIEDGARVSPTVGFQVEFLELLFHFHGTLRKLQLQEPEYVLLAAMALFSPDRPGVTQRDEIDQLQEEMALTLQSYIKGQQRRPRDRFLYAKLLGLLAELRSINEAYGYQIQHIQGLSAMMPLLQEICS

Turning to `C#C[C@]1(O)CC[C@H]2[C@@H]3CCC4=Cc5oncc5C[C@]4(C)[C@H]3CC[C@@]21C`, the Potency entry in assay [1], in [2], in assay [3], in assay [4], in assay [5] and in assay [8] was “inactive” throughout. The Potency was 48.6 µM (active) and inactive in assay [6]; 24.3 µM (active) and 23.7 µM (active) in assay [7].
As to `COC(=O)CCC(=O)OC`, the Potency entry in assay [1], in [9], in [2], in [3], in [4] and in assay [5] was “inactive” throughout. The Potency result in assay [10], in assay [6], in assay [7], in assay [8] and in assay [11] was “inactive” in each case.
On to `C[C@]12CC[C@H]3[C@@H](CCC4=CC(=O)CC[C@@]43C)[C@@H]1CC[C@@H]2C(=O)CO`, for which the Potency result in assay [1], in assay [9], in assay [2], in assay [3], in [4] and in assay [5] was “inactive” each time. Moreover, the Potency entry in assay [10], in [6], in [7] and in assay [8] was “inactive” throughout.
On to `CC(=O)CC/C=C(\C)CCC=C(C)C`, for which the Potency result in [1], in assay [9], in assay [2], in assay [3], in [4] and in [5] was “inactive” each time. Besides, the Potency entry in assay [10], in [6] and in [11] was “inactive” throughout.
`O=C(c1ccccc1)c1ccc(O)cc1O`: the Potency result in assay [1], in assay [13], in assay [3], in [5], in [6] and in assay [11] was “inactive” in each case. The Potency is 55.5 µM (active) and inactive in [12]; 69.9 µM (active) and inactive in [9]; 89.4 µM (active) in assay [2]; 61.1 µM (active) in assay [10].
As to `CC(C)Oc1ccc2c(=O)c(-c3ccccc3)coc2c1`, the Potency result in [1], in assay [12], in assay [3], in assay [4], in assay [5] and in assay [6] was “inactive” in each case. The Potency result in assay [7] and in assay [11] was “inactive” throughout. Further, the Potency in [13] is 0.335 µM (active); in assay [2], 1.38 µM (active) and 1.55 µM (active); in assay [10], 1.5 µM (active) and 2.11 µM (active); in assay [8], 2.66 µM (active) and 2.98 µM (active).
For `O=C1c2cccc(O)c2C(=O)c2c(O)cccc21`, the Potency entry in [1], in assay [12], in assay [13], in assay [2], in assay [3] and in [4] was “inactive” in each case. Moreover, the Potency entry in [5], in [10], in [6], in assay [8] and in [11] was “inactive” in each case. Also, the Potency in assay [7] was 39 µM (active) and inactive.
Turning to `CCC(C)(O)CCCC(C)C` (configuration not stated), the Potency entry in assay [1], in [12], in assay [13], in assay [9], in assay [2] and in [3] was “inactive” throughout. Besides, the Potency result in assay [4], in [5], in [10], in [6] and in assay [11] was “inactive” each time.
Consider `O=C=Nc1ccc(Cc2ccc(N=C=O)cc2)cc1`, for which the Potency result in assay [1], in [12], in [13], in assay [9], in [2] and in assay [3] was “inactive” throughout. Besides, the Potency result in assay [4], in assay [6], in assay [7], in assay [8] and in assay [11] was “inactive” throughout.
For `COC(=O)Nc1nc2ccc(S(=O)c3ccccc3)cc2[nH]1` (configuration not stated), the Potency result in assay [1], in assay [2], in assay [3], in assay [4], in assay [5] and in [6] was “inactive” throughout. Besides, the Potency result in assay [7] is “inactive”. Also, the Potency entry in assay [10] was “inactive and 6.68 µM (active)”; in assay [8], “inactive and 11.9 µM (active)”.
As for `O=C1OC2(c3cc(Br)c(O)c(Br)c3Oc3c2cc(Br)c(O)c3Br)c2c(Cl)c(Cl)c(Cl)c(Cl)c21`, the Potency in assay [1] was 4.33 µM (active); in [2], 40 µM (active) and 24.2 µM (active); in assay [3], 13.7 µM (active) and 37.1 µM (active); in assay [4], 19.4 µM (active) and 33.1 µM (active); in assay [6], 4.86 µM (active) and 29.5 µM (active); in assay [7] it was 10.9 µM (active). In addition, the Potency entry in [5], in assay [10], in assay [8] and in assay [11] was “inactive” throughout.
For the molecule `OC[C@H]1O[C@@H]2O[C@H]3[C@H](O)[C@@H](O)[C@@H](O[C@H]4[C@H](O)[C@@H](O)[C@@H](O[C@H]5[C@H](O)[C@@H](O)[C@@H](O[C@H]6[C@H](O)[C@@H](O)[C@@H](O[C@H]7[C@H](O)[C@@H](O)[C@@H](O[C@H]8[C@H](O)[C@@H](O)[C@@H](O[C@H]1[C@H](O)[C@H]2O)O[C@@H]8CO)O[C@@H]7CO)O[C@@H]6CO)O[C@@H]5CO)O[C@@H]4CO)O[C@@H]3CO`, the Potency result in [1], in assay [12], in assay [13], in [9], in assay [2] and in assay [3] was “inactive” throughout. For the same molecule, the Potency result in assay [4], in assay [5], in assay [10], in assay [6] and in assay [11] was “inactive” in each case.
On to `CCOCCOCCO`, for which the Potency result in assay [1], in assay [9], in [2], in assay [3], in assay [4] and in assay [6] was “inactive” throughout. Further, the Potency result in assay [7], in [8] and in assay [11] was “inactive” each time.
In the case of `Nc1ccc(Cl)cc1Cl`, the Potency result in assay [1], in [12], in assay [13], in assay [2], in assay [3] and in assay [4] was “inactive” each time. For the same molecule, the Potency result in assay [6], in assay [7], in assay [8] and in [11] was “inactive” throughout.
As to `Nc1ccc(Nc2ccccc2)cc1`, the Potency result in [1], in assay [12], in [13], in [3], in assay [4] and in [5] was “inactive” in each case. Moreover, in assay [6], the Potency result was “inactive”. In addition, the Potency in assay [9] was 54.5 µM (active) and 27.3 µM (active); in [2] it was 79.7 µM (active).
